# Compound activity as filed in PubChem BioAssay.
# KAT2A inh – inhibitors of human GCN5L2 histone acetyltransferase. GCN5L2 HAT assay, ThioGlo1 CoA-SH fluorescence. Potency, µM (doses to about 58.9 µM), for inactives: at the highest dose activity change, negative = inhibition, hits mostly inhibitors. 0.21% of 390,000 active. AID 504327
#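 Titration-based screen in which CoA formation is detected via maleimide probe ThioGlo1 (50uM) turning fluorescent on thiol reaction; substrates H3(1-25) 75uM and acetyl-CoA 70uM, GCN5L2 20nM, 20 min incubation at room temperature.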
# PLK1 PBD block – PLK1 (human) polo-box domain binding inhibition; Potency, µM, inactives show max response, negative = inhibition, usual class: inhibitors; Plk1 PBD binding of FITC phosphopeptide, fluorescence polarization; 2.8% of 360,000 active; note: series mostly up to about 57 µM; nearly all actives have a fitted effect of over 65% in size
# ALOX12 inh – blocks human arachidonate 12S-lipoxygenase | 1.1% of 580,000 active | Potency, µM (top dose mostly 108 µM), without a hit: at the highest dose activity change, negative = inhibition, actives largely listed as inhibitors | purified 12hLO, xylenol orange hydroperoxide absorbance
#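 Purified human 12hLO at 150 nM in 25 mM Hepes, 0.01% Triton X-100, pH 7.0, preincubated 15 min at room temperature with compound. Reaction started with 40 uM arachidonic acid, 30 min at room temperature. Hydroperoxide measured by Fe-xylenol orange, 573/405 nm absorbance ratio.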
# VDR inh – blocks the human vitamin D receptor | P11473 | VDR-SRC2-3 peptide fluorescence polarization, 2 h | Potency, µM, for inactives: max response, negative = inhibition, hits mostly inhibitors | 0.93% of 400,000 active | AID 504847
#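 Two reagent solutions held at 4 deg C in the dark were dispensed, compounds pinned at 23 nl, and the mixture incubated 2 h at room temperature. Read-out: fluorescence polarization of VDR–SRC2-3 peptide binding.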
# Active calls of the source: *; ? = inconclusive; nt = no result shown; [ ] = dose if it differs, or a comment. Hits are enriched below; roughly 3% of the tested compounds scored in any of these assays. Calls come from the whole dose curve; as a rule, active = well fitted curve in the direction sought with a large enough effect; inconclusive = small, poorly fitted or top-dose-only effect, or another doubt; inactive = no such curve, though single readings can be large; an effect the other way counts as inactive or inconclusive. % is set by controls: 0 for no effect and ±100 for the full control effect; potency is the fitted concentration of half-maximal effect.
SMILES,KAT2A inh,PLK1 PBD block,ALOX12 inh,VDR inh
O=C(/C=C1\NC2(CCCC2)Cc2ccccc21)C(=O)N/N=C/c1ccc(O)c(O)c1,?,-19.4%,35.5µM*,-0.8%
CCOc1ccc(/C=N/OCC(=O)NCc2ccco2)cc1,0.7%,15µM*,7.1%,?
COc1ccc(-c2cc(=Nc3ccc(C(=O)O)cc3)c3cc(C)ccc3o2)cc1,-4.1%,-14.5%,-15.2%,1.6%
CCn1c2ccccc2c2cc(C3C(C#N)=C(N)Oc4n[nH]c(COC)c43)ccc21 (stereo not drawn),-1.4%,5.97µM*,-15.4%,-23.6%
COc1ccc(N2C(=O)c3ccccc3NC2c2cnn(-c3ccccc3)n2)c(OC)c1 (stereo not drawn),nt,nt,-23.5%,nt
O=C1/C(=C/c2cccnc2)CC/C1=C\c1cccnc1,-9.1%,-11.7%,6.0%,-4.8%
Cc1c(C(=O)O)cccc1-c1ccc(/C=N/Nc2ccc(Br)cc2)o1,-16.4%,?,44.7µM*,?
O=C1C2C3C=CC(CC3)C2C(=O)N1/N=C/c1ccc(O)c(O)c1 (stereo not drawn),-5.5%,-16.2%,-28.3%,-0.8%
O=C(OCc1cnc(Cl)s1)c1c(F)cccc1F,-15.8%,23.8µM*,-3.8%,-28.0%
CN(C)c1ccc(C=c2c3ccccc3n3c2c2c([n+]3C)CCCC2)cc1,nt,-26.1%,?,43.3%
COc1ccccc1-c1cc(C(=O)Nc2sc3c(c2C#N)CCCC3)no1,-16.9%,nt,-12.1%,79.4µM*
Cc1ccc(C)c(C(C)NC(=O)C2CCCCC2)c1 (stereo not drawn),nt,nt,48.4%,nt
Cc1ccc(S(=O)(=O)CC(=O)Nc2sc3c(c2C(N)=O)CCCC3)cc1,3.2%,nt,-2.4%,7.8%
COc1ccc([C@H]2C[C@@H](O)[C@@H](O)[C@@H]2NCc2ccccc2)cc1,nt,nt,11.4%[176 µM],nt
CC(C)(C)CC(=O)N(Cc1cccc(Br)c1)C1CC1,nt,nt,57.2%,nt
O=[N+]([O-])c1cccc(OCCN2CCC(Cc3ccccc3)CC2)c1,-7.2%,-14.0%,0.631µM*,15.8%
C1=C(c2ccccc2)Nc2nnnn2C1c1cccs1 (stereo not drawn),-20.2%,-11.5%,424.2%,-1.3%
CCN(CC)C(=S)SCc1ccc(C(=O)O)cc1,nt,nt,-17.9%,nt
C=CC[n+]1c(-c2ccc(C)cc2)csc1Nc1c(C)n(C)n(-c2ccccc2)c1=O,0.4%,-17.3%,28.2µM*,-18.6%
O=C(Nc1ccnn1Cc1ccc(Cl)cc1)c1cc(=O)c2ccccc2o1,nt,nt,-24.6%,nt
Cc1ccc(NS(=O)(=O)N(C)C)cc1,-0.8%,-5.4%,310.8%,9.9%
O=C(CN1CCOCC1)Nc1ccc2c(c1)CCC2,20.7%,26.7µM*,-0.1%,?
OCc1ccc(-c2ccc(-c3ccc(CO)s3)o2)s1,?,nt,?,10µM*
Cc1cccc(NC(=S)N(Cc2ccc(Cl)cc2)Cc2ccc(C(=O)O)cc2)c1,-3.9%,-11.2%,0.0%,-13.2%
N#Cc1c(SCCN2CCOCC2)nc(N2CCCCC2)c2c1CCCC2,nt,nt,0.794µM*,nt
SMILES,KAT2A inh,PLK1 PBD block,ALOX12 inh,VDR inh
O=S(=O)(c1ccc(=S)[nH]c1)N1CCOCC1,34.7%,7.52µM*,?,-21.5%
Cc1ccc(N=Cc2c(Cl)cccc2Cl)c(C)c1,nt,nt,28.3%,nt
S=C1NC[C@H](Cc2ccccc2)N1CCCCC1CCCCC1,-4.8%,-5.7%,35.5µM*,-7.5%
COc1ccccc1NC(=S)NCc1ccc(Cl)cc1,-4.0%,-10.1%,11.2µM*,-13.1%
O=C(O)COc1ccccc1-c1nc(-c2ccccc2)c(-c2ccccc2)[nH]1,-15.3%,33.6µM*,-16.2%,-12.1%
O=C(O)c1ccc(N/N=C/c2ccc(-c3cc(Cl)ccc3Cl)o2)cc1,-6.9%,21.2µM*,-24.0%,?
COc1cccc(C(=S)N2CCCC2)c1OC,-11.1%,23.8µM*,-41.9%,?
CN1CCN(C(=S)NC(=O)c2ccc(Cl)cc2)CC1,-9.8%,26.7µM*,?,-7.6%
Cc1ccncc1-c1c(C)nn2c1N(Cc1cccc(O)c1)CCC2,nt,nt,31.6µM*,nt
COc1ccc(NC(=S)N/N=C/c2cccn2Cc2ccc(F)cc2)cc1,-13.7%,-10.4%,?,-10.7%
Cc1sc2nc(SCC(=O)Nc3ccc(S(N)(=O)=O)cc3)[nH]c(=O)c2c1C,?,-13.0%,0.0%,3.4%
